Structures can show the parent of a compound that is named as a salt.
Test system: LOC_OS01G01410-cb001
Experiment: thermal shift delta Tm vs DMSO control; higher = stronger stabilization (binding)
Conditions: 12.5 µM; protein concentration 2 µM
Summary of the method: (§1)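 Compounds dissolved in DMSO were added to purified rice kinase domain constructs, which had been expressed in E. coli, for differential scanning fluorimetry. Each well held 19.5 μl of 2 μM kinase in 100 mM potassium phosphate pH 7.5, 150 mM NaCl, 10% glycerol and 5 × SYPRO Orange. Fluorescence was followed from 25°C to 95°C at a rate of 0.05°C/s. Shifts in Boltzmann-fitted melting temperature are triplicate means relative to DMSO-only protein.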

SMILES	thermal shift delta Tm
Cc1cnc(Nc2ccc(OCCN3CCCC3)cc2)nc1Nc1cccc(S(=O)(=O)NC(C)(C)C)c1	1.71 °C
CN1CCN(CCOc2cc(OC3CCOCC3)c3c(Nc4c(Cl)ccc5c4OCO5)ncnc3c2)CC1 [Saracatinib (AZD0530)]	0.88 °C
Cn1cc(-c2ccc(F)c(C(F)(F)F)c2)nc1C1CCN(c2ncnc3[nH]ncc23)CC1	0.43 °C
O=C(O)c1ccc2c(c1)nc(Nc1cccc(Cl)c1)c1ccncc12 [Silmitasertib (CX-4945)]	0.84 °C
Cn1c(=O)c(F)c(Nc2ccc(I)cc2F)c2c(=O)n(C[C@@H](O)CO)cnc21	0.56 °C
O=C(NC[C@H](O)CO)c1ccncc1Nc1ccc(I)cc1F	0.13 °C
COc1c(C)c(C(=O)c2ccc(N)c(C(=O)O)c2)n2ccccc12	0.21 °C
COc1cc(N2CCC(N)CC2)ccc1Nc1ncc(Cl)c(-c2c[nH]c3ccccc23)n1	0.82 °C
C=CC(=O)Nc1ccc2ncnc(Nc3ccc(OCc4cccc(F)c4)c(Cl)c3)c2c1	4.44 °C
CCS(=O)(=O)N1CCN(c2ccc(Nc3ncc(C(N)=O)c(NC4CC4)n3)cc2)CC1	5.29 °C
O=C1c2ccc(Nc3ccc(F)cc3F)cc2CCc2ccc(OC[C@H](O)CO)cc21 [Skepinone-L]	0.24 °C
CCN1C(=O)CNc2ncc(-c3ccc(-c4nc[nH]n4)nc3C)nc21	0.49 °C
Cc1ccc(CNc2ncnc3ccc(-c4ccc(CO)o4)cc23)o1	0.69 °C
CCc1cncnc1N1CCN(Cc2nc3ccc(C(F)(F)F)cc3[nH]2)CC1	0.68 °C
Cc1cc(CN2CCN(c3c(Br)cnc4nc(-c5ccc(N6CCN(C)CC6)cc5)[nH]c34)CC2)no1	4.15 °C
Cc1nc(-c2cn3c(n2)-c2ccc(-c4cnn(C(C)(C)C(N)=O)c4)cc2OCC3)n(C(C)C)n1 [Taselisib (GDC 0032)]	2.11 °C
Cc1ccc(NC(=O)c2ccc(CN3CCN(C)CC3)cc2)cc1Nc1nccc(-c2cccnc2)n1 [Imatinib Mesylate (STI571)]	1.08 °C
O=c1cc(N2CCOCC2)oc2c(-c3ccccc3)cccc12	1.06 °C
Nc1ncccc1-c1nc2ccc(-c3ccccc3)nc2n1-c1ccc(C2(N)CCC2)cc1 [Miransertib (ARQ 092) HCl]	0.37 °C

SMILES	thermal shift delta Tm
CNS(=O)(=O)C[C@H]1CC[C@H](N(C)c2[nH]cnc3nccc2-3)CC1 [Oclacitinib]	0.92 °C
N#Cc1ccc2[nH]c(O)c(-c3ccc(CN4CCOCC4)cn3)c2c1	0.79 °C
C[C@]1(O)C[C@@H](c2nc(-c3ccc4ccc(-c5ccccc5)nc4c3)c3c(N)nccn32)C1 [Linsitinib (OSI-906)]	1.14 °C
CN1CCC(COc2cnc(-c3cccc(Cn4nc(-c5cccc(C#N)c5)ccc4=O)c3)nc2)CC1	0.33 °C
CC(C)(C)c1nc(-c2ccc(NC(=O)Nc3cccc(C(F)(F)F)c3)c3ccccc23)c2c(N)nccn12 [kira6]	0.7 °C
Oc1c(F)cc(-c2cnccc2-c2ccc(N3CCOCC3)cc2)cc1F	0.86 °C
CC(C)[C@H](CO)Nc1nc(Nc2cccc(Cl)c2)c2ncn(C(C)C)c2n1 [Purvalanol A]	1.58 °C
CNC(=O)c1cc(Oc2ccc(NC(=O)Nc3ccc(Cl)c(C(F)(F)F)c3)cc2)ccn1 [Sorafenib]	1.65 °C
O=c1cc(-c2cccc3c2Sc2ccccc2S3)oc(N2CCOCC2)c1	0.6 °C
N#Cc1c(Oc2ccc(F)c(NC(=O)Cc3cccc(C(F)(F)F)c3)c2)ccc2nc(NC(=O)C3CC3)sc12	1 °C
CC[C@@](C)(Nc1ccnc(-c2c[nH]c3ncccc23)n1)C(=O)NCC(F)(F)F [Decernotinib (VX-509)]	0.58 °C
CCNC(=O)Nc1ccc(-c2nc3c(c(N4CCOC[C@@H]4C)n2)CCN(C2COC2)C3)cc1	0.46 °C
COc1cc(OC)cc(N(CCNC(C)C)c2ccc3ncc(-c4cnn(C)c4)nc3c2)c1	0.55 °C
C[C@@]1(C(=O)Nc2ccc(F)nc2)CCCN1c1nc(Nc2cc(C3CC3)n[nH]2)c2cccn2n1	1.85 °C
O=C1CCc2c(Oc3ccc4c(c3)[C@@H]3[C@H](O4)[C@H]3c3nc4cc(C(F)(F)F)ccc4[nH]3)ccnc2N1 [Lifirafenib (BGB-283)]	1.01 °C
O=C1Nc2ccc(CN3C(=O)CSC3=O)cc2/C1=C/c1cc(CN2CCOCC2)c[nH]1	1.25 °C
CN(c1ccccc1CNc1nc(Nc2ccc3c(c2)CC(=O)N3)ncc1C(F)(F)F)S(C)(=O)=O	2.5 °C
Cc1nc(N)sc1-c1ccnc(Nc2ccc(N3CCOCC3)cc2)n1	5.75 °C

Test system: LOC_OS01G02750-cb003
Experiment: as above
Conditions: 12.5 µM; protein concentration 2 µM
Summary of the method: as §1

SMILES	thermal shift delta Tm
Cc1cnc(Nc2ccc(OCCN3CCCC3)cc2)nc1Nc1cccc(S(=O)(=O)NC(C)(C)C)c1	0.69 °C
CN1CCN(CCOc2cc(OC3CCOCC3)c3c(Nc4c(Cl)ccc5c4OCO5)ncnc3c2)CC1 [Saracatinib (AZD0530)]	0.03 °C
Cn1cc(-c2ccc(F)c(C(F)(F)F)c2)nc1C1CCN(c2ncnc3[nH]ncc23)CC1	0.52 °C
O=C(O)c1ccc2c(c1)nc(Nc1cccc(Cl)c1)c1ccncc12 [Silmitasertib (CX-4945)]	2.8 °C
Cn1c(=O)c(F)c(Nc2ccc(I)cc2F)c2c(=O)n(C[C@@H](O)CO)cnc21	-0.22 °C
O=C(NC[C@H](O)CO)c1ccncc1Nc1ccc(I)cc1F	0.07 °C
COc1c(C)c(C(=O)c2ccc(N)c(C(=O)O)c2)n2ccccc12	1.05 °C
COc1cc(N2CCC(N)CC2)ccc1Nc1ncc(Cl)c(-c2c[nH]c3ccccc23)n1	0.87 °C
C=CC(=O)Nc1ccc2ncnc(Nc3ccc(OCc4cccc(F)c4)c(Cl)c3)c2c1	7.88 °C
CCS(=O)(=O)N1CCN(c2ccc(Nc3ncc(C(N)=O)c(NC4CC4)n3)cc2)CC1	1.8 °C
O=C1c2ccc(Nc3ccc(F)cc3F)cc2CCc2ccc(OC[C@H](O)CO)cc21 [Skepinone-L]	1.29 °C
CCN1C(=O)CNc2ncc(-c3ccc(-c4nc[nH]n4)nc3C)nc21	-0.88 °C
Cc1ccc(CNc2ncnc3ccc(-c4ccc(CO)o4)cc23)o1	1.49 °C
CCc1cncnc1N1CCN(Cc2nc3ccc(C(F)(F)F)cc3[nH]2)CC1	1.15 °C
Cc1cc(CN2CCN(c3c(Br)cnc4nc(-c5ccc(N6CCN(C)CC6)cc5)[nH]c34)CC2)no1	1.45 °C
Cc1nc(-c2cn3c(n2)-c2ccc(-c4cnn(C(C)(C)C(N)=O)c4)cc2OCC3)n(C(C)C)n1 [Taselisib (GDC 0032)]	-0.1 °C
Cc1ccc(NC(=O)c2ccc(CN3CCN(C)CC3)cc2)cc1Nc1nccc(-c2cccnc2)n1 [Imatinib Mesylate (STI571)]	0.88 °C
O=c1cc(N2CCOCC2)oc2c(-c3ccccc3)cccc12	-0.94 °C
Nc1ncccc1-c1nc2ccc(-c3ccccc3)nc2n1-c1ccc(C2(N)CCC2)cc1 [Miransertib (ARQ 092) HCl]	2.32 °C

SMILES	thermal shift delta Tm
CNS(=O)(=O)C[C@H]1CC[C@H](N(C)c2[nH]cnc3nccc2-3)CC1 [Oclacitinib]	1.16 °C
N#Cc1ccc2[nH]c(O)c(-c3ccc(CN4CCOCC4)cn3)c2c1	1.84 °C
C[C@]1(O)C[C@@H](c2nc(-c3ccc4ccc(-c5ccccc5)nc4c3)c3c(N)nccn32)C1 [Linsitinib (OSI-906)]	-0.88 °C
CN1CCC(COc2cnc(-c3cccc(Cn4nc(-c5cccc(C#N)c5)ccc4=O)c3)nc2)CC1	0.27 °C
CC(C)(C)c1nc(-c2ccc(NC(=O)Nc3cccc(C(F)(F)F)c3)c3ccccc23)c2c(N)nccn12 [kira6]	9.79 °C
Oc1c(F)cc(-c2cnccc2-c2ccc(N3CCOCC3)cc2)cc1F	0.33 °C
CC(C)[C@H](CO)Nc1nc(Nc2cccc(Cl)c2)c2ncn(C(C)C)c2n1 [Purvalanol A]	3.04 °C
CNC(=O)c1cc(Oc2ccc(NC(=O)Nc3ccc(Cl)c(C(F)(F)F)c3)cc2)ccn1 [Sorafenib]	3.61 °C
O=c1cc(-c2cccc3c2Sc2ccccc2S3)oc(N2CCOCC2)c1	-5.37 °C
N#Cc1c(Oc2ccc(F)c(NC(=O)Cc3cccc(C(F)(F)F)c3)c2)ccc2nc(NC(=O)C3CC3)sc12	2.13 °C
CC[C@@](C)(Nc1ccnc(-c2c[nH]c3ncccc23)n1)C(=O)NCC(F)(F)F [Decernotinib (VX-509)]	1.32 °C
CCNC(=O)Nc1ccc(-c2nc3c(c(N4CCOC[C@@H]4C)n2)CCN(C2COC2)C3)cc1	0.52 °C
COc1cc(OC)cc(N(CCNC(C)C)c2ccc3ncc(-c4cnn(C)c4)nc3c2)c1	1.27 °C
C[C@@]1(C(=O)Nc2ccc(F)nc2)CCCN1c1nc(Nc2cc(C3CC3)n[nH]2)c2cccn2n1	3.65 °C
O=C1CCc2c(Oc3ccc4c(c3)[C@@H]3[C@H](O4)[C@H]3c3nc4cc(C(F)(F)F)ccc4[nH]3)ccnc2N1 [Lifirafenib (BGB-283)]	3.41 °C
O=C1Nc2ccc(CN3C(=O)CSC3=O)cc2/C1=C/c1cc(CN2CCOCC2)c[nH]1	3.61 °C
CN(c1ccccc1CNc1nc(Nc2ccc3c(c2)CC(=O)N3)ncc1C(F)(F)F)S(C)(=O)=O	7.01 °C
Cc1nc(N)sc1-c1ccnc(Nc2ccc(N3CCOCC3)cc2)n1	10.4 °C
